Data: PubChem BioAssay (Tox21)
Several values for one entry are separate records, joined by “and”; a condition that tells them apart may be missing. Equal entries are not always repeated. Results filed as inconclusive are left out. Where a call stands in place of a potency, no number is given. More than one record can exist for a structure, and the calls need not agree. Activity calls are given as the source filed them. Unless noted, calls follow the shape of the dose curve; as a rule, active = well fitted curve in the direction sought with a large enough effect in the repeat runs; inconclusive = weak or mixed curves; inactive = no such curve, though single readings can be large; an effect the other way counts as inactive or inconclusive.

Tests used:
[1] = qHTS assay to identify small molecule antagonists of the glucocorticoid receptor (GR) signaling pathway - cell viability counter screen (AID 720693); also: nearly all actives have a fitted effect of over 55% in size
[2] = qHTS assay for identifying genotoxic compounds that show differential cytotoxicity against isogenic chicken DT40 cell lines with known DNA damage response pathways - wild type cell line (AID 743012); also: nearly all actives have a fitted effect of over 60% in size; also: potency is read from the fitted curve at half-maximal effect
Method in brief: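 CellTiter-Glo luminescence readout of viability in wild type DT40 cells after 40 h compound exposure at 37 C/5% CO2; 300 cells/well; reagent incubated 30 min at room temperature before reading.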

[3] = qHTS assay for identifying genotoxic compounds that show differential cytotoxicity against isogenic chicken DT40 cell lines with known DNA damage response pathways - Rev3 mutant cell line (AID 743014); also: nearly all actives have a fitted effect of over 55% in size; also: potency is read from the fitted curve at half-maximal effect
[4] = qHTS assay for identifying genotoxic compounds that show differential cytotoxicity against isogenic chicken DT40 cell lines with known DNA damage response pathways - Rad54/Ku70 mutant cell line (AID 743015); also: nearly all actives have a fitted effect of over 60% in size; also: potency is read from the fitted curve at half-maximal effect
[5] = qHTS assay to identify small molecule antagonists of the androgen receptor (AR) signaling pathway - cell viability counter screen (AID 743033; also: nearly all actives have a fitted effect of over 45% in size)
[6] = target: Androgen receptor (Homo sapiens) (UniProt P10275); experiment: qHTS assay to identify small molecule antagonists of the androgen receptor (AR) signaling pathway (AID 743035; active = well fitted inhibition curve with a large enough effect in the signal ratio in the repeat runs, not every such curve was filed as active; the % refers to the signal ratio)
Androgen receptor (Homo sapiens), sequence (P10275 whole entry, looked up): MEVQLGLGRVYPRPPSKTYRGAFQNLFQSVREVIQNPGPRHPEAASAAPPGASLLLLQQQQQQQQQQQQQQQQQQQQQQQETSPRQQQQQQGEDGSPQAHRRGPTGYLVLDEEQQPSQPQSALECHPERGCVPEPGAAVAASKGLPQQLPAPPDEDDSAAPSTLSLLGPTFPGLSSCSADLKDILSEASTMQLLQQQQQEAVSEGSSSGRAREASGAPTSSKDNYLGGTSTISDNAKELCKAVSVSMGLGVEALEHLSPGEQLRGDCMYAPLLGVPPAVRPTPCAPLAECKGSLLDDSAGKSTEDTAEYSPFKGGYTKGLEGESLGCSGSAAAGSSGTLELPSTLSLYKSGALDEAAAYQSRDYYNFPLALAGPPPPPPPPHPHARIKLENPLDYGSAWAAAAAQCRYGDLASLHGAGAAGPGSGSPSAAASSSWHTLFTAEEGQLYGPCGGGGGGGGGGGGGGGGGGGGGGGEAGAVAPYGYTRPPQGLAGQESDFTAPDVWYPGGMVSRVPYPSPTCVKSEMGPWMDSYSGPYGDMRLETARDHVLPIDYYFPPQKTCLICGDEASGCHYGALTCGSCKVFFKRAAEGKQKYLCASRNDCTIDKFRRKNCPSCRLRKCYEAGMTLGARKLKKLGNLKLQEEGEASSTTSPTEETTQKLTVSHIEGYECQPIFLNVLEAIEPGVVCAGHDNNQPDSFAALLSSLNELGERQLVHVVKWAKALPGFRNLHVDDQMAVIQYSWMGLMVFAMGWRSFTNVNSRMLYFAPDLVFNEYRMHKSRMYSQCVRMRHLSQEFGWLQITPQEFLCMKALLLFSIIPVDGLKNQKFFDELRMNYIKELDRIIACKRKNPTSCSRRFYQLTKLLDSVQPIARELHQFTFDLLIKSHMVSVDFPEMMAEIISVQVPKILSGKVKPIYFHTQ
Method in brief: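 AR-bla HEK293 reporter cells; 4 h settle at 37C/5% CO2; compound + R1881 agonist, 16 h at 37C; LiveBLAzer B/G FRET substrate 2 h RT; fluorescence intensity read. qHTS format.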

[7] = target: Androgen receptor (Homo sapiens) (UniProt P10275); experiment: qHTS assay to identify small molecule agonists of the androgen receptor (AR) signaling pathway (AID 743036; active = well fitted activation curve with a large enough effect in the signal ratio in the repeat runs, with a control signal flat, not every such curve was filed as active; the % refers to the signal ratio)
Method in brief: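 Activation was read as beta-lactamase FRET signal from LiveBLAzer B/G substrate, added for 2 h at room temperature. Before that, GeneBLAzer AR-UAS-bla GripTite (HEK293) cells had 16 h compound exposure at 37C.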

[8] = target: Androgen receptor (Homo sapiens) (UniProt P10275); experiment: qHTS assay to identify small molecule agonists of the androgen receptor (AR) signaling pathway using the MDA cell line (AID 743040; also: nearly all actives have a fitted effect of over 20% in size)
Method in brief: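 Cell-based luciferase reporter: MDA-kb2, MMTV promoter (AR + GR response elements). 16 h compound exposure at 37C; ONE-Glo, 30 min RT, luminescence.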

[9] = qHTS assay to identify small molecule antagonists of the androgen receptor (AR) signaling pathway using the MDA cell line - cell viability counter screen (AID 743041; also: nearly all actives have a fitted effect of over 45% in size)
Method in brief: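 In this qHTS counter assay, fluorescence intensity after CellTiter-Fluor addition indicated viability of MDA-kb2 AR-luc cells given compounds and R1881 for 16 h at 37C.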

[10] = target: Androgen receptor (Homo sapiens) (UniProt P10275); experiment: qHTS assay to identify small molecule antagonists of the androgen receptor (AR) signaling pathway using the MDA cell line (AID 743042; also: nearly all actives have a fitted effect of over 55% in size)
Method in brief: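 MDA-kb2 cells (human breast carcinoma, stably carrying an MMTV-luciferase reporter responsive to AR and GR) were plated at 3,000 cells/well and preincubated 5 hr at 37C, then given compound plus R1881 agonist for 16 h. ONE-Glo luminescence was read.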

[11] = qHTS assay to identify small molecule antagonists of the thyroid receptor (TR) signaling pathway - cell viability counter screen (AID 743064); also: nearly all actives have a fitted effect of over 50% in size
Method in brief: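 In-well cytotoxicity read by CellTiter-Fluor (30 min, 37 C) following 23.5 h exposure of GH3 cells bearing a TRE-luciferase sensor. Compounds were added alongside 1 nM (final) T3 to drive TR transactivation.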

[12] = qHTS assay to identify small molecule antagonists of the thyroid receptor (TR) signaling pathway (AID 743065); also: series mostly up to about 70 µM; nearly all actives have a fitted effect of over 55% in size
Method in brief: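 GH3.TRE-Luc rat pituitary cells carrying two TR response elements driving luciferase were plated for 4 h, given compound plus 1 nM T3 (final), and incubated 23.5 h at 37 C. ONE-Glo luminescence measured reporter inhibition; CellTiter-Fluor fluorescence tracked cytotoxicity.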

[13] = system: thyroid hormone receptor (rat, GH3 cells); experiment: qHTS assay to identify small molecule agonists of the thyroid receptor (TR) signaling pathway (AID 743066; calls by dose curve)
[14] = target: Estrogen receptor (Homo sapiens) (UniProt P03372); experiment: qHTS assay to identify small molecule antagonists of the estrogen receptor alpha (ER-alpha) signaling pathway (AID 743069; active = well fitted curve in the direction sought with a large enough effect in the signal ratio in the repeat runs, not every such curve was filed as active; the % refers to the signal ratio)
Estrogen receptor (Homo sapiens), sequence (P03372 whole entry, looked up): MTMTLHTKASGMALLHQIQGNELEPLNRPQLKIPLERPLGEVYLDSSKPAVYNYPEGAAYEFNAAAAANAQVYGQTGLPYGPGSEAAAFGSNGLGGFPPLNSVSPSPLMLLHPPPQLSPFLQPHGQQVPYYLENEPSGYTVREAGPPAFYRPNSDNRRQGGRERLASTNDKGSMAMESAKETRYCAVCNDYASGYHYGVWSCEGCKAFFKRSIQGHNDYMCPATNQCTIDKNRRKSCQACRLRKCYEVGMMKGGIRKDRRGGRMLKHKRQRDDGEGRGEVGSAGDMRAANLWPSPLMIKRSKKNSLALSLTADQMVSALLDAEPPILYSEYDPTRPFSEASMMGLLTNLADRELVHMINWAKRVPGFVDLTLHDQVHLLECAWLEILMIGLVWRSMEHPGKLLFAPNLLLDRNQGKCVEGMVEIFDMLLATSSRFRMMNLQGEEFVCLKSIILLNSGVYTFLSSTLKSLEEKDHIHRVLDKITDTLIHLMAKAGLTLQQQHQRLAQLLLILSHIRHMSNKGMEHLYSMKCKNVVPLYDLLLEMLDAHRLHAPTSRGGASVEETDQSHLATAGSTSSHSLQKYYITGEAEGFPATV
Method in brief: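 A 17beta-estradiol challenge was applied right after compound transfer to ER-alpha-UAS-bla HEK293 cells previously kept in charcoal-stripped serum. Plates stood 18 hr at 37C and 5% CO2; fluorescence was read following 2 hr FRET substrate loading at room temperature.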

[15] = qHTS assay to identify small molecule antagonists of the estrogen receptor alpha (ER-alpha) signaling pathway - cell viability counter screen (AID 743074; calls by dose curve;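 also: HEK293 cells carrying ER-alpha-UAS-bla reporter stimulated with 17beta-estradiol; nearly all actives have a fitted effect of over 45% in size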)
[16] = target: Estrogen receptor (Homo sapiens) (UniProt P03372); experiment: qHTS assay to identify small molecule agonists of the estrogen receptor alpha (ER-alpha) signaling pathway (AID 743075; calls by dose curve;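 also: HEK293 GripTite cells with ER-alpha and UAS-driven beta-lactamase reporter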; also: potency is read from the fitted curve at half-maximal effect)
[17] = target: Estrogen receptor (Homo sapiens) (UniProt P03372); experiment: qHTS assay to identify small molecule agonists of the estrogen receptor alpha (ER-alpha) signaling pathway using the BG1 cell line (AID 743079); also: nearly all actives have a fitted effect of over 20% in size; also: potency is read from the fitted curve at half-maximal effect
[18] = qHTS assay to identify small molecule antagonists of the estrogen receptor alpha (ER-alpha) signaling pathway using the BG1 cell line (AID 743080; calls by dose curve;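 also: BG1 cells stimulated with 17beta-estradiol alongside compound; series mostly up to about 70 µM; nearly all actives have a fitted effect of over 25% in size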)
Method in brief: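 Endogenous full-length ER-alpha in BG1-Luc-4E2 cells drives a stably integrated 4×ERE luciferase gene; compounds were tested against 17beta-estradiol over 21.5 h, with luminescence and multiplexed viability fluorescence recorded.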

[19] = qHTS assay to identify small molecule antagonists of the estrogen receptor alpha (ER-alpha) signaling pathway using the BG1 cell line - cell viability counter screen (AID 743081);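 also: compound given together with 17beta-estradiol as the ER stimulus; nearly all actives have a fitted effect of over 45% in size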; also: potency is read from the fitted curve at half-maximal effect
[20] = target: Aromatase (Homo sapiens) (UniProt P11511); experiment: qHTS assay to identify aromatase inhibitors (AID 743083); also: nearly all actives have a fitted effect of over 55% in size; also: potency is read from the fitted curve at half-maximal effect
Aromatase (Homo sapiens), sequence (P11511 whole entry, looked up): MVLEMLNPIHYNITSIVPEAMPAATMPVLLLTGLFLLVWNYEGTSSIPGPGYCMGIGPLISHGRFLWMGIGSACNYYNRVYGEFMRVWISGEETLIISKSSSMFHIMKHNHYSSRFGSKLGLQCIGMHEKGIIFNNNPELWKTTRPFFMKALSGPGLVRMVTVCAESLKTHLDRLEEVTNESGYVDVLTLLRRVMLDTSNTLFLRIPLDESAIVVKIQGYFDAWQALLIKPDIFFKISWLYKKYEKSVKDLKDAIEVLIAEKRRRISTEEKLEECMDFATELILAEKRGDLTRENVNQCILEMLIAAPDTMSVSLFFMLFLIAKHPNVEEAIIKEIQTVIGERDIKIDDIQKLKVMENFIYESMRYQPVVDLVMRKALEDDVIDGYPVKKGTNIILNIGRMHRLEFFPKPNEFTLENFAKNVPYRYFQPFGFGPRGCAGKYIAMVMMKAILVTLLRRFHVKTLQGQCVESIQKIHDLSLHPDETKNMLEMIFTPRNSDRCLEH

SMILES | Potency [1] | Potency [2] | Potency [3] | Potency [4] | outcome [5] | Potency [6] | outcome [7] | Potency [8] | Potency [9] | Potency [10] | Potency [11] | Potency [12] | outcome [13] | Potency [14] | outcome [15] | Potency [16] | Potency [17] | Potency [18] | Potency [19] | Potency [20]
COCC(C)N (stereo not given) | inactive | inactive | inactive | inactive | inactive | inactive | inactive | inactive | inactive | inactive | inactive | inactive | inactive | inactive | inactive | inactive | inactive | inactive | inactive | inactive
c1ccc2[nH]c(-c3cscn3)nc2c1 | inactive | inactive and 69 µM (active) | inactive and 54.5 µM (active) | inactive and 48.6 µM (active) | inactive | inactive | inactive | inactive | inactive | inactive | inactive | inactive | inactive | inactive | inactive | inactive | 16.8 µM (active) and 24.5 µM (active) and 9.69 µM (active) |  | inactive | inactive
CC(=O)/C=C/C1=C(C)CCCC1(C)C | inactive | inactive | inactive | inactive | inactive |  |  |  | inactive |  | inactive | inactive | inactive | inactive | inactive | inactive | inactive |  | inactive | inactive
C=CCOC(=O)CC(C)C | inactive | inactive | inactive | inactive | inactive |  |  |  | inactive |  | inactive | inactive | inactive | inactive | inactive | inactive | inactive |  | inactive | inactive
C[C@]12C[C@H](O)[C@H]3[C@@H](CCC4=CC(=O)CC[C@@]43C)[C@@H]1CC[C@@H]2C(=O)CO | inactive | inactive | inactive | 48.6 µM (active) | inactive |  |  |  | inactive |  | inactive | inactive | inactive | inactive | inactive | inactive | inactive |  | inactive | inactive
CC(=O)OC/C=C(C)/C=C/C=C(C)/C=C/C1=C(C)CCCC1(C)C | inactive | 61.1 µM (active) | inactive and 59.6 µM (active) and 54.5 µM (active) | 47.4 µM (active) and 30.6 µM (active) | inactive |  |  |  | inactive |  | inactive | inactive | inactive | inactive | inactive | inactive and 33.8 µM [activator] (active) | inactive |  | inactive | inactive
NC(=O)N/N=C/c1ccc([N+](=O)[O-])o1 | inactive | inactive and 30.6 µM (active) | inactive and 43.3 µM (active) | 29.8 µM (active) and inactive and 38.6 µM (active) | inactive |  |  |  | inactive |  | inactive | inactive | inactive | inactive | inactive | inactive | inactive |  | inactive and 54.5 µM (active) | inactive and 62.9 µM (active)
CCc1cc(C(N)=S)ccn1 | inactive | inactive | inactive | inactive | inactive |  |  |  | inactive |  | inactive | inactive | inactive |  | inactive |  |  |  | inactive | 
Cc1cnc(NC(=O)C2=C(O)c3ccccc3S(=O)(=O)N2C)s1 | inactive | 26.6 µM (active) and inactive and 6.86 µM (active) | inactive and 27.4 µM (active) and 8.63 µM (active) | inactive and 27.3 µM (active) | inactive |  |  |  | inactive |  | inactive | inactive | inactive | inactive | inactive | inactive | inactive and 21.1 µM (active) |  | inactive | inactive
NC(=O)N1c2ccccc2C=Cc2ccccc21 | inactive | inactive and 30.6 µM (active) | inactive and 30.6 µM (active) | inactive and 54.5 µM (active) | inactive |  |  |  | inactive |  | inactive | inactive | inactive | inactive | inactive | inactive | inactive |  | inactive | inactive
CCN1CCCC1=O | inactive | inactive | inactive | inactive | inactive |  |  |  | inactive |  | inactive | inactive | inactive | inactive | inactive | inactive | inactive |  | inactive | inactive
COc1ccccc1O | inactive | inactive | inactive | inactive | inactive |  |  |  | inactive |  | inactive | inactive | inactive | inactive | inactive | inactive | inactive |  | inactive | inactive
CC(C)Cc1ccc(C(C)C(=O)O)cc1 (stereo not given) | inactive | inactive | inactive | inactive | inactive |  |  |  | inactive |  | inactive | inactive | inactive | inactive | inactive | inactive | inactive and 68.6 µM (active) |  | inactive | inactive
CCOC(=O)C(C)(C)Oc1ccc(Cl)cc1 | inactive | inactive | inactive | inactive | inactive |  |  |  | inactive |  | inactive | inactive | inactive | inactive | inactive | inactive | 26.6 µM (active) and inactive |  | inactive | inactive
C=CC(=O)NC(C)(C)CS(=O)(=O)O | inactive | inactive | inactive | inactive | inactive |  |  |  | inactive |  | inactive | inactive | inactive | inactive | inactive | inactive | inactive |  | inactive | inactive
